# Laboratory results as given in the supplement of paper PMC4466140.
# B1: unnamed (peptide)
# chain: DHPKGPPPPPPPDEK
# Key:
# Assay in all cases: SPOT peptide array binding signal intensity (averaged, normalized) (arbitrary units (background-subtracted, floor 0; scale differs between SH3 domains)); higher = stronger binding of the SH3 domain to the peptide
# AgAbp1 = molecular target: AgAbp1
# Method in brief: (§1)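 To measure binding, SH3 domains from four yeast species were fused to GST, expressed in E. coli BL21(DE3) and purified on glutathione Sepharose. Each domain was incubated at 10 μg/ml overnight at 4°C on cellulose membranes with synthetic 15-mer peptides whose cysteines were replaced by serines. Anti-GST antibody, an HRP anti-mouse secondary and luminol were used for detection, and images were quantified with Genespotter. Reported binding signal is normalized, background-subtracted spot intensity averaged over replicates, in arbitrary units that differ between domains.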
# AgBbc1 = molecular target: AgBbc1
# Method in brief: as §1
# AgBem1-D1 = molecular target: AgBem1-D1
# Method in brief: as §1
# AgBzz1-D1 = molecular target: AgBzz1-D1
# Method in brief: as §1
# AgBzz1-D2 = molecular target: AgBzz1-D2
# Method in brief: as §1
# AgCyk3 = molecular target: AgCyk3
# Method in brief: as §1
# AgFus1 = molecular target: AgFus1
# Method in brief: as §1
# AgHof1 = molecular target: AgHof1
# Method in brief: as §1
# AgHse1 = molecular target: AgHse1
# Method in brief: as §1
# AgLsb1 = molecular target: AgLsb1
# Method in brief: as §1
# AgLsb4 = molecular target: AgLsb4
# Method in brief: as §1
# AgMyo5 = molecular target: AgMyo5
# Method in brief: as §1
# AgNbp2 = molecular target: AgNbp2
# Method in brief: as §1
# AgRvs167 = molecular target: AgRvs167
# Method in brief: as §1
# AgSho1 = molecular target: AgSho1
# Method in brief: as §1
# AgSla1-D1-D2 = molecular target: AgSla1-D1-D2
# Method in brief: as §1
# AgSla1-D3 = molecular target: AgSla1-D3
# Method in brief: as §1
# CaAbp1-D1 = molecular target: CaAbp1-D1
# Method in brief: as §1
# CaAbp1-D2 = molecular target: CaAbp1-D2
# Method in brief: as §1
# CaBbc1 = molecular target: CaBbc1
# Method in brief: as §1
# CaBem1-D1 = molecular target: CaBem1-D1
# Method in brief: as §1
# CaBzz1-D1 = molecular target: CaBzz1-D1
# Method in brief: as §1
# CaBzz1-D2 = molecular target: CaBzz1-D2
# Method in brief: as §1
# CaCyk3 = molecular target: CaCyk3
# Method in brief: as §1
# CaFus1 = molecular target: CaFus1
# Method in brief: as §1
# CaHof1 = molecular target: CaHof1
# Method in brief: as §1
# CaHse1 = molecular target: CaHse1
# Method in brief: as §1
# CaLsb1 = molecular target: CaLsb1
# Method in brief: as §1
# CaLsb4 = molecular target: CaLsb4
# Method in brief: as §1
# CaMyo5 = molecular target: CaMyo5
# Method in brief: as §1
# CaNbp2 = molecular target: CaNbp2
# Method in brief: as §1
# CaRvs167 = molecular target: CaRvs167
# Method in brief: as §1
# CaRvs167-3 = molecular target: CaRvs167-3
# Method in brief: as §1
# CaSho1 = molecular target: CaSho1
# Method in brief: as §1
# CaSla1-D1-D2 = molecular target: CaSla1-D1-D2
# Method in brief: as §1
# CaSla1-D3 = molecular target: CaSla1-D3
# Method in brief: as §1
# ScAbp1 = molecular target: ScAbp1
# Method in brief: as §1
# ScBbc1 = molecular target: ScBbc1
# Method in brief: as §1
# ScBem1-D1 = molecular target: ScBem1-D1
# Method in brief: as §1
# ScBzz1-D1 = molecular target: ScBzz1-D1
# Method in brief: as §1
# ScBzz1-D2 = molecular target: ScBzz1-D2
# Method in brief: as §1
# ScCyk3 = molecular target: ScCyk3
# Method in brief: as §1
# ScFus1 = molecular target: ScFus1
# Method in brief: as §1
# ScHof1 = molecular target: ScHof1
# Method in brief: as §1
# ScHse1 = molecular target: ScHse1
# Method in brief: as §1
# ScLsb1 = molecular target: ScLsb1
# Method in brief: as §1
# ScLsb2 = molecular target: ScLsb2
# Method in brief: as §1
# ScLsb3 = molecular target: ScLsb3
# Method in brief: as §1
# ScLsb4 = molecular target: ScLsb4
# Method in brief: as §1
# ScMyo3 = molecular target: ScMyo3
# Method in brief: as §1
# ScMyo5 = molecular target: ScMyo5
# Method in brief: as §1
# ScNbp2 = molecular target: ScNbp2
# Method in brief: as §1
# ScPex13 = molecular target: ScPex13
# Method in brief: as §1
# ScRvs167 = molecular target: ScRvs167
# Method in brief: as §1
# ScSho1 = molecular target: ScSho1
# Method in brief: as §1
# ScSla1-D1-D2 = molecular target: ScSla1-D1-D2
# Method in brief: as §1
# ScSla1-D3 = molecular target: ScSla1-D3
# Method in brief: as §1
# SpAbp1-D1 = molecular target: SpAbp1-D1
# Method in brief: as §1
# SpBbc1 = molecular target: SpBbc1
# Method in brief: as §1
# SpBzz1-D1 = molecular target: SpBzz1-D1
# Method in brief: as §1
# SpBzz1-D2 = molecular target: SpBzz1-D2
# Method in brief: as §1
# SpCyk3 = molecular target: SpCyk3
# Method in brief: as §1
# SpHof1 = molecular target: SpHof1
# Method in brief: as §1
# SpHof1-2 = molecular target: SpHof1-2
# Method in brief: as §1
# SpHof1-3 = molecular target: SpHof1-3
# Method in brief: as §1
# SpHse1 = molecular target: SpHse1
# Method in brief: as §1
# SpLsb1 = molecular target: SpLsb1
# Method in brief: as §1
# SpLsb4 = molecular target: SpLsb4
# Method in brief: as §1
# SpMyo1 = molecular target: SpMyo1
# Method in brief: as §1
# SpNbp2 = molecular target: SpNbp2
# Method in brief: as §1
# SpPex13 = molecular target: SpPex13
# Method in brief: as §1
# SpRvs167 = molecular target: SpRvs167
# Method in brief: as §1
# SpSla1-D1-D2 = molecular target: SpSla1-D1-D2
# Method in brief: as §1
# SpSla1-D3 = molecular target: SpSla1-D3
# Method in brief: as §1
binder,measurement,setting,value
B1,SPOT peptide array binding signal intensity,AgAbp1,9
same,SPOT peptide array binding signal intensity,AgBbc1,3.75
same,SPOT peptide array binding signal intensity,AgBem1-D1,≤ 0
same,SPOT peptide array binding signal intensity,AgBzz1-D1,1100
same,SPOT peptide array binding signal intensity,AgBzz1-D2,111
same,SPOT peptide array binding signal intensity,AgCyk3,≤ 0
same,SPOT peptide array binding signal intensity,AgFus1,6.5
same,SPOT peptide array binding signal intensity,AgHof1,≤ 0
same,SPOT peptide array binding signal intensity,AgHse1,33
same,SPOT peptide array binding signal intensity,AgLsb1,1.5
same,SPOT peptide array binding signal intensity,AgLsb4,≤ 0
same,SPOT peptide array binding signal intensity,AgMyo5,1710
same,SPOT peptide array binding signal intensity,AgNbp2,7
same,SPOT peptide array binding signal intensity,AgRvs167,1.17
same,SPOT peptide array binding signal intensity,AgSho1,≤ 0
same,SPOT peptide array binding signal intensity,AgSla1-D1-D2,14
same,SPOT peptide array binding signal intensity,AgSla1-D3,297
same,SPOT peptide array binding signal intensity,CaAbp1-D1,1.5
same,SPOT peptide array binding signal intensity,CaAbp1-D2,1
same,SPOT peptide array binding signal intensity,CaBbc1,≤ 0
same,SPOT peptide array binding signal intensity,CaBem1-D1,≤ 0
same,SPOT peptide array binding signal intensity,CaBzz1-D1,2890
same,SPOT peptide array binding signal intensity,CaBzz1-D2,2700
same,SPOT peptide array binding signal intensity,CaCyk3,≤ 0
same,SPOT peptide array binding signal intensity,CaFus1,≤ 0
same,SPOT peptide array binding signal intensity,CaHof1,2.5
same,SPOT peptide array binding signal intensity,CaHse1,6
same,SPOT peptide array binding signal intensity,CaLsb1,≤ 0
same,SPOT peptide array binding signal intensity,CaLsb4,20.5
same,SPOT peptide array binding signal intensity,CaMyo5,38.8
same,SPOT peptide array binding signal intensity,CaNbp2,≤ 0
same,SPOT peptide array binding signal intensity,CaRvs167,0.667
same,SPOT peptide array binding signal intensity,CaRvs167-3,≤ 0
same,SPOT peptide array binding signal intensity,CaSho1,7.5
same,SPOT peptide array binding signal intensity,CaSla1-D1-D2,12
same,SPOT peptide array binding signal intensity,CaSla1-D3,2.75
same,SPOT peptide array binding signal intensity,ScAbp1,4
same,SPOT peptide array binding signal intensity,ScBbc1,3.5
same,SPOT peptide array binding signal intensity,ScBem1-D1,4
same,SPOT peptide array binding signal intensity,ScBzz1-D1,3400
same,SPOT peptide array binding signal intensity,ScBzz1-D2,45
same,SPOT peptide array binding signal intensity,ScCyk3,1
same,SPOT peptide array binding signal intensity,ScFus1,8.5
same,SPOT peptide array binding signal intensity,ScHof1,1
same,SPOT peptide array binding signal intensity,ScHse1,2
same,SPOT peptide array binding signal intensity,ScLsb1,1
same,SPOT peptide array binding signal intensity,ScLsb2,≤ 0
same,SPOT peptide array binding signal intensity,ScLsb3,≤ 0
same,SPOT peptide array binding signal intensity,ScLsb4,0.5
same,SPOT peptide array binding signal intensity,ScMyo3,1750
same,SPOT peptide array binding signal intensity,ScMyo5,1380
same,SPOT peptide array binding signal intensity,ScNbp2,18.5
same,SPOT peptide array binding signal intensity,ScPex13,≤ 0
same,SPOT peptide array binding signal intensity,ScRvs167,0.5
same,SPOT peptide array binding signal intensity,ScSho1,≤ 0
same,SPOT peptide array binding signal intensity,ScSla1-D1-D2,≤ 0
same,SPOT peptide array binding signal intensity,ScSla1-D3,2.5
same,SPOT peptide array binding signal intensity,SpAbp1-D1,8
same,SPOT peptide array binding signal intensity,SpBbc1,≤ 0
same,SPOT peptide array binding signal intensity,SpBzz1-D1,155
same,SPOT peptide array binding signal intensity,SpBzz1-D2,1.75
same,SPOT peptide array binding signal intensity,SpCyk3,≤ 0
same,SPOT peptide array binding signal intensity,SpHof1,1
same,SPOT peptide array binding signal intensity,SpHof1-2,6.5
same,SPOT peptide array binding signal intensity,SpHof1-3,4
same,SPOT peptide array binding signal intensity,SpHse1,87.2
same,SPOT peptide array binding signal intensity,SpLsb1,≤ 0
same,SPOT peptide array binding signal intensity,SpLsb4,≤ 0
same,SPOT peptide array binding signal intensity,SpMyo1,1880
same,SPOT peptide array binding signal intensity,SpNbp2,18.5
same,SPOT peptide array binding signal intensity,SpPex13,10
same,SPOT peptide array binding signal intensity,SpRvs167,≤ 0
same,SPOT peptide array binding signal intensity,SpSla1-D1-D2,10
same,SPOT peptide array binding signal intensity,SpSla1-D3,13
